Consider four molecules from PubChem BioAssay (EPA / NIEHS).

Read-out in test [1]: TIMP metallopeptidase inhibitor 2 (TIMP2), TIMP2 (gene 7077)
The test is described as follows: BSK_KF3CT_TIMP2: BioMAP Diversity Plus: KF3CT Assay for TIMP metallopeptidase inhibitor 2 (TIMP2) Biomarker Activity (AID 2283071). Particulars: primary human keratinocytes with fibroblasts; actives raise or lower the signal. The gist of the method:
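Chemicals were dosed onto human skin primary co-cultures of keratinocytes and foreskin fibroblasts, and TIMP-2 was measured by ELISA after 24 hours. Activity in either direction was fitted relative to DMSO.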

Read-out in test [2]: Transforming growth factor beta 1 (TGFb1), TGFB1 (gene 7040)
The test is described as follows: BSK_KF3CT_TGFb1: BioMAP Diversity Plus: KF3CT Assay for Transforming growth factor beta 1 (TGFb1) Biomarker Activity (AID 2283072). Particulars: primary human keratinocytes with fibroblasts; actives raise or lower the signal. The gist of the method:
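KF3CT co-culture (keratinocytes + fibroblasts), 24 h exposure → TGF-b1 ELISA → bidirectional fit, DMSO = baseline. Parallel SRB total-protein staining (0.1% SRB, 10% TCA fixation, 560 nm) for cytotoxicity.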

Read-out in test [3]: C-C motif chemokine 2 (Homo sapiens) (UniProt P13500)
Nature of the test: BSK_KF3CT_MCP1: BioMAP Diversity Plus: KF3CT Assay for Monocyte Chemoattractant Protein 1 (MCP1/CCL2) Biomarker Activity (AID 2283073). Particulars: primary human keratinocytes with fibroblasts; actives raise or lower the signal. The gist of the method: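 Human keratinocyte–foreskin fibroblast co-culture; MCP-1 measured by ELISA 24 h after dosing. Bidirectional fit vs DMSO; cytotoxicity tracked by SRB total protein in parallel cultures.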

Read-out in test [4]: Matrix Metallopeptidase 9 (MMP9), MMP9 (gene 4318)
The test is described as follows: BSK_KF3CT_MMP9: BioMAP Diversity Plus: KF3CT Assay for Matrix Metallopeptidase 9 (MMP9) Biomarker Activity (AID 2283074).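 For AC50: MMP9 protein level quantified by ELISA in the co-culture.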 Particulars: primary human keratinocytes with fibroblasts; actives raise or lower the signal. In short, it runs like this:
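Values come from bidirectional fitting relative to DMSO of MMP-9 levels, which were measured by ELISA. Measurements were taken 24 h after chemical dosing of a keratinocyte and foreskin fibroblast co-culture.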

Read-out in test [5]: urokinase plasminogen activator (uPA), PLAU (gene 5328)
The test is described as follows: BSK_KF3CT_uPA: BioMAP Diversity Plus: KF3CT Assay for urokinase plasminogen activator (uPA) Biomarker Activity (AID 2283075). To be noted: primary human keratinocytes with fibroblasts; actives raise or lower the signal. The gist of the method: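 Values derive from bidirectional fitting against DMSO controls. Keratinocyte/foreskin fibroblast co-cultures received chemical; 24 h later uPA was detected by ELISA, with SRB total-protein staining in parallel wells for overt cytotoxicity.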

Read-out in test [6]: CD40, CD40 (gene 958)
Nature of the test: BSK_LPS_CD40: BioMAP Diversity Plus: LPS Assay for CD40 Biomarker Activity (AID 2283076). To be noted: primary human HUVEC with PBMC; actives raise or lower the signal. The gist of the method:
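HUVEC plus PBMC co-culture stimulated with LPS; CD40 quantified by ELISA 24 h after compound dosing. Fitting was bidirectional relative to DMSO. SRB staining of parallel cultures flagged overt cytotoxicity.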

Read-out in test [7]: E-selectin (Homo sapiens) (UniProt P16581)
The test is described as follows: BSK_LPS_Eselectin: BioMAP Diversity Plus: LPS Assay for Eselectin Biomarker Activity (AID 2283077). Particulars: primary human HUVEC with PBMC; actives raise or lower the signal. The gist of the method:
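Human umbilical vein endothelial cells co-cultured with PBMC under LPS stimulation; cell-surface E-selectin measured by ELISA 24 h after dosing. Change in either direction versus DMSO, with SRB total-protein staining in parallel cultures for cytotoxicity.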

Read-out in test [8]: Interleukin-8 (IL8), CXCL8 (gene 3576)
The test is described as follows: BSK_LPS_IL8: BioMAP Diversity Plus: LPS Assay for Interleukin-8 (IL8) Biomarker Activity (AID 2283078). Particulars: primary human HUVEC with PBMC; actives raise or lower the signal. In short, it runs like this: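 Human umbilical vein endothelial cells co-cultured with PBMC, LPS-stimulated, exposed to compound for 24 h. IL-8 quantified by ELISA; fitted in both directions against DMSO, with SRB total-protein staining of parallel cultures for cytotoxicity.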

The nature of test [9]: BSK_LPS_SRB: Viability Assessment in the BioMAP Diversity Plus: LPS Assay (AID 2283079).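 Note: total protein by sulforhodamine B absorbance as a cytotoxicity measure; measured one day after compound addition; fitted in both directions against DMSO so loss or gain of signal counts.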 To be noted: primary human HUVEC with PBMC. The gist of the method:
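Co-culture of human umbilical vein endothelial cells and PBMC, read 24 h after dosing. Total protein by 0.1% SRB staining after 10% TCA fixation, absorbance at 560 nm; bidirectional fit against DMSO.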

Read-out in test [10]: Interleukin-1 alpha (IL1a), IL1A (gene 3552)
Nature of the test: BSK_LPS_IL1a: BioMAP Diversity Plus: LPS Assay for Interleukin-1 alpha (IL1a) Biomarker Activity (AID 2283080). Particulars: primary human HUVEC with PBMC; actives raise or lower the signal. The gist of the method: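 Human umbilical vein endothelial cells co-cultured with PBMC and stimulated with LPS; IL-1a measured by ELISA 24 h after dosing. Bidirectional fitting against DMSO; cytotoxicity checked by SRB staining in parallel cultures.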

A short description of test [11]: BSK_LPS_PGE2: BioMAP Diversity Plus: LPS Assay for Prostaglandin E2 (PGE2) Biomarker Activity (AID 2283082). Particulars: primary human HUVEC with PBMC; actives raise or lower the signal. The gist of the method: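 Compounds were added to the LPS co-culture of endothelium and PBMC, and PGE2 was measured by ELISA after 24 h. Responses in either direction were fitted with DMSO as baseline.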

Read-out in test [12]: Macrophage colony-stimulating factor (MCSF), CSF1 (gene 1435)
Nature of the test: BSK_LPS_MCSF: BioMAP Diversity Plus: LPS Assay for Macrophage colony-stimulating factor (MCSF) Biomarker Activity (AID 2283083). Particulars: primary human HUVEC with PBMC; actives raise or lower the signal. The gist of the method:
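HUVEC–PBMC co-culture, M-CSF measured by ELISA 24 h after chemical dosing. Fitted in both directions relative to DMSO as negative control; overt cytotoxicity assessed by SRB total-protein staining in parallel cultures.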

Read-out in test [13]: Tumor necrosis factor (Homo sapiens) (UniProt P01375)
Nature of the test: BSK_LPS_TNFa: BioMAP Diversity Plus: LPS Assay for Tumour Necrosis Factor alpha (TNFa) Biomarker Activity (AID 2283085).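 For AC50: TNFa protein level quantified by ELISA in the co-culture.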 Particulars: primary human HUVEC with PBMC; actives raise or lower the signal. The gist of the method: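 Cells (umbilical vein endothelium plus peripheral blood mononuclear cells) were dosed with chemical, incubated 24 h, then TNFa was quantified by ELISA; values derive from bidirectional fitting with DMSO as baseline.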

Read-out in a further test: CD38, CD38 (gene 952)
Nature of the test: BSK_SAg_CD38: BioMAP Diversity Plus: SAg Assay for CD38 Biomarker Activity (AID 2283087). Particulars: primary human HUVEC with PBMC; actives raise or lower the signal. The gist of the method: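 CD38 quantified by ELISA (fluorescence) in a superantigen-activated endothelial cell–PBMC co-culture at 24 h post-dose. Activity fitted in both directions relative to DMSO; parallel SRB and Alamar Blue cytotoxicity read-outs.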

Read-out in test [14]: CD40, CD40 (gene 958)
Nature of the test: BSK_SAg_CD40: BioMAP Diversity Plus: SAg Assay for CD40 Biomarker Activity (AID 2283088). To be noted: primary human HUVEC with PBMC; actives raise or lower the signal. In short, it runs like this:
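HUVEC plus PBMC co-culture, superantigen-activated, with CD40 read by ELISA 24 h after dosing. Curves fitted in both directions against DMSO. Overt cytotoxicity checked by parallel SRB total-protein staining.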

Read-out in a further test: CD69, CD69 (gene 969)
The test is described as follows: BSK_SAg_CD69: BioMAP Diversity Plus: SAg Assay for CD69 Biomarker Activity (AID 2283089). Particulars: primary human HUVEC with PBMC; actives raise or lower the signal. In short, it runs like this:
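ELISA, fluorescence read-out: CD69 on human umbilical vein endothelial cell + PBMC co-culture, 24 h post-dosing. Gain or loss of signal fitted bidirectionally against DMSO baseline.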

Read-out in test [15]: Monocyte Chemoattractant Protein-1 (MCP1), CCL2 (gene 6347)
Nature of the test: BSK_SAg_MCP1: BioMAP Diversity Plus: SAg Assay for Monocyte Chemoattractant Protein-1 (MCP1) Biomarker Activity (AID 2283090). Particulars: primary human HUVEC with PBMC; actives raise or lower the signal. In short, it runs like this:
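Values derive from bidirectional fitting of ELISA-measured MCP1 against DMSO controls. Readings were taken 24 h after dosing human vascular endothelial cells co-cultured with peripheral blood mononuclear cells under superantigen stimulation.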

Read-out in test [16]: Monocyte Chemoattractant Protein-1 (MCP1), CCL2 (gene 6347)
Nature of the test: BSK_LPS_MCP1: BioMAP Diversity Plus: LPS Assay for Monocyte Chemoattractant Protein-1 (MCP1) Biomarker Activity (AID 2283081). To be noted: primary human HUVEC with PBMC; actives raise or lower the signal. The gist of the method:
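Human umbilical vein endothelial cells co-cultured with PBMC, LPS-stimulated; secreted MCP-1 measured by ELISA 24 h after compound addition. Bidirectional curve fitting against DMSO baseline; SRB total-protein staining in parallel cultures for cytotoxicity.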

Read-out in test [17]: Tissue Factor, F3 (gene 2152)
Nature of the test: BSK_LPS_TissueFactor: BioMAP Diversity Plus: LPS Assay for Tissue Factor Biomarker Activity (AID 2283084). To be noted: primary human HUVEC with PBMC; actives raise or lower the signal. The gist of the method:
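Human umbilical vein endothelial cells co-cultured with PBMC were dosed with compound. Cell-surface CD142 was measured by ELISA 24 h later. Activity was fitted bidirectionally against DMSO, with SRB total-protein staining in parallel cultures for cytotoxicity.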

The source made the active and inactive calls. Rule for the calls: active = hit-call score of the fitted dose curve at least 0.9, where 1 is the maximum; inactive = score below 0.9.

Chain of E-selectin (Homo sapiens) (P16581 whole entry, looked up): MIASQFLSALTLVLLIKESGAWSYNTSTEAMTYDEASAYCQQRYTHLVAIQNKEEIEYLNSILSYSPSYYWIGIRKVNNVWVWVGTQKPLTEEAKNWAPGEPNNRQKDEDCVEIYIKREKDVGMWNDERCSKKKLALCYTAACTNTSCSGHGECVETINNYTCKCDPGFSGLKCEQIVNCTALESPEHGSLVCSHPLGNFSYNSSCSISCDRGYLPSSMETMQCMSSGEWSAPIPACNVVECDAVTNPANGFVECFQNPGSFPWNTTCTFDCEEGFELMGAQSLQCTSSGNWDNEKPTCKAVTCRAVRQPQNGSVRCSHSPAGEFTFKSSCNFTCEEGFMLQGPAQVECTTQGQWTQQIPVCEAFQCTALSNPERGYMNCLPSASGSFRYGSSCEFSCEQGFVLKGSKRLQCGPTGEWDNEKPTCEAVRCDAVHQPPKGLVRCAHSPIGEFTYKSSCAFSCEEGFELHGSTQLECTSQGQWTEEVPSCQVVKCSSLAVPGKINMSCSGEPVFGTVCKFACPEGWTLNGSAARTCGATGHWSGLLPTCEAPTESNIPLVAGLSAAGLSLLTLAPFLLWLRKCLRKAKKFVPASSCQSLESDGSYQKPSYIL
Chain of Tumor necrosis factor (Homo sapiens) (P01375 whole entry, looked up): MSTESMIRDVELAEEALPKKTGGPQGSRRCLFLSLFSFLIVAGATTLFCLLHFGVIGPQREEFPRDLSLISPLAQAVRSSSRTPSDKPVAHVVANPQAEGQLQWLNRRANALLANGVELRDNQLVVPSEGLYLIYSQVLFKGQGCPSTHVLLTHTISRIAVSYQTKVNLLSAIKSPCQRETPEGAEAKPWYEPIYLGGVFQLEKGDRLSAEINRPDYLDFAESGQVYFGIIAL

Turning to `Nc1ccc([N+](=O)[O-])cc1Cl`, the outcome in test [1] was “inactive”; in [2], “inactive”; in [3], “inactive”; in [4], “inactive”; in [5] it was “inactive”; with CD40, CD40 (gene 958) [6] it was “inactive”. For the same molecule, the result in test [7], in test [8], in test [9], in [10], in test [11] and in [12] was inactive. For the same molecule, the outcome in test [13] was “inactive”; with CD38, CD38 (gene 952), “inactive”; with CD40, CD40 (gene 958) [14] it was “inactive”; with CD69, CD69 (gene 969), “inactive”; in [15], “inactive”.

For `CN(C)C(=O)Cl`, the outcome in test [1] was “inactive”; in test [2] it was “inactive”; in test [3] it was “inactive”; in test [4], “inactive”; in [5] it was “inactive”; with CD40, CD40 (gene 958) [6], “inactive”. The outcome in test [7], in [8], in test [9], in [10], in test [16] and in test [17] was inactive. Moreover, the outcome was “inactive” in test [13]; “inactive” with CD38, CD38 (gene 952); “inactive” in the test with CD40, CD40 (gene 958) [14]; “inactive” with CD69, CD69 (gene 969); “inactive” in [15].

Turning to `CCNc1nc(Cl)nc(NC(C)(C)C)n1`, the outcome was “inactive” in [1]; “inactive” in [2]; “inactive” in test [3]; “inactive” in test [4]; “inactive” in test [5]; “inactive” in the test with CD40, CD40 (gene 958) [6]. Besides, the result in test [7], in test [8], in test [9], in test [10], in test [16] and in [12] was inactive. Also, in the test with CD69, CD69 (gene 969), the result was inactive. The AC50 is 5.47 µM (active) in test [13]; 7.93 µM (active) with CD38, CD38 (gene 952); 20 µM (active) with CD40, CD40 (gene 958) [14].

Regarding `O=P(OCC(Br)CBr)(OCC(Br)CBr)OCC(Br)CBr` (configuration not stated), the outcome in test [1] was “inactive”; in test [2], “inactive”; in [3], “inactive”; in test [5], “inactive”; with CD40, CD40 (gene 958) [6], “inactive”; in test [7] it was “inactive”. In addition, the outcome in [8], in test [9], in test [10], in test [16], in test [12] and in test [13] was inactive. Moreover, the outcome with CD38, CD38 (gene 952) was “inactive”; in the test with CD40, CD40 (gene 958) [14], “inactive”; with CD69, CD69 (gene 969), “inactive”; in [15] it was “inactive”. For the same molecule, in test [4], the AC50 is 21.1 µM (active).

The AC50 is the midpoint of the concentration-response curve, whichever way the signal moves.
